Data published in PubChem BioAssay AID1159580 (chemical genetic matrix, 2015).
“And” between values parts separate entries of the source, which are not always exact repeats. Identical values can stand only once. The whole screen tested about 5,500 compounds, of which about 2,000 (36%) were called active. Another 18% or so got no clear call; they are omitted. No stated cut-off is given here; in the data, active means normalized growth mostly below about 0.91 (no sharp cut-off); inconclusive means no clear call, values can overlap the other calls; inactive means mostly above about 0.92. The list shows a part of the results.

Experiment: chemical genetic growth profiling, strain panel (AID 1159580);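 further: tested at 20 µM; growth read once vehicle control cultures reached saturation at 30 °C; 1 = growth at the plate median or of vehicle wells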
Conditions: S. cerevisiae deletion strains, growth OD

Measured: normalized growth

O=NN(CCCl)C(=O)NCCCl
active: locus YJR066W, strain TOR1, stronger effect = lower value 0.389 | locus YKL009W, strain mrt4, stronger effect = lower value 0.851 | locus YKL160W, strain elf1, stronger effect = lower value 0.86 | locus YLR113W, strain HOG1, stronger effect = lower value 0.312 | locus YLR221C, strain rsa3, stronger effect = lower value 0.851 | locus YLR320W, strain mms22, stronger effect = lower value 0.589 | locus YLR357W, strain rsc2, stronger effect = lower value 0.813 | locus YLR418C, strain cdc73, stronger effect = lower value 0.601 | locus YML120C, strain ndi1, stronger effect = lower value 0.852 | locus YMR058W, strain fet3, stronger effect = lower value 0.878 | locus YNL071W, strain lat1, stronger effect = lower value 0.914 | locus YNL183C, strain NPR1, stronger effect = lower value 0.368 | locus YNL248C, strain rpa49, stronger effect = lower value 0.763 | locus YNL250W, strain rad50, stronger effect = lower value 0.852 | locus YNL298W, strain CLA4, stronger effect = lower value 0.888 | locus YNL322C, strain KRE1 (second series), stronger effect = lower value 0.764 | locus YOR001W, strain rrp6, stronger effect = lower value 0.751 | locus YOR083W, strain WHI5, stronger effect = lower value 0.844 | locus YOR106W, strain vam3, stronger effect = lower value 0.786 | locus YOR184W, strain ser1, stronger effect = lower value 0.783 | locus YOR231W, strain MKK1, stronger effect = lower value 0.295 | locus YOR270C, strain vph1, stronger effect = lower value 0.638 | locus YPL256C, strain CLN2, stronger effect = lower value 0.352 | strain wtn01, stronger effect = lower value 0.853
inactive: locus YJR075W, strain HOC1, stronger effect = lower value 0.995 | locus YKL068W, stronger effect = lower value 0.997 | locus YKL085W, strain MDH1 (second series), stronger effect = lower value 0.994 | locus YKL085W, strain MDH1, stronger effect = lower value 0.994 | locus YKL190W, strain CNB1, stronger effect = lower value 1.03 | locus YKR001C, strain vps1, stronger effect = lower value 0.904 | locus YKR026C, strain gcn3, stronger effect = lower value 0.983 | locus YKR091W, strain srl3, stronger effect = lower value 0.975 | locus YLL001W, strain dnm1, stronger effect = lower value 0.963 | locus YLL026W, stronger effect = lower value 0.973 | locus YLL041C, strain sdh2, stronger effect = lower value 0.957 | locus YLR027C, strain aat2, stronger effect = lower value 0.934 | locus YLR039C, strain RIC1, stronger effect = lower value 1.08 | locus YLR058C, strain SHM2, stronger effect = lower value 0.984 | locus YLR102C, strain apc9, stronger effect = lower value 0.99 | locus YLR258W, strain gsy2, stronger effect = lower value 0.965 | locus YLR262C, strain YPT6 (second series), stronger effect = lower value 0.939 | locus YLR262C, strain YPT6, stronger effect = lower value 0.988 | locus YLR268W, strain sec22, stronger effect = lower value 0.957 | locus YLR330W, strain CHS5, stronger effect = lower value 0.989 | locus YLR342W, strain FKS1 (second series), stronger effect = lower value 0.967 | locus YLR342W, strain FKS1, stronger effect = lower value 0.958 | locus YLR370C, strain arc18, stronger effect = lower value 0.972 | locus YLR371W, strain rom2, stronger effect = lower value 0.972 | locus YLR384C, strain iki3, stronger effect = lower value 0.96 | locus YML016C, strain PPZ1, stronger effect = lower value 0.989 | locus YML032C, strain rad52, stronger effect = lower value 0.915 | locus YML124C, strain tub3, stronger effect = lower value 0.997 | locus YMR078C, strain ctf18, stronger effect = lower value 0.98 | locus YMR125W, strain sto1, stronger effect = lower value 0.961 | locus YMR129W, stronger effect = lower value 0.967 | locus YMR205C, strain PFK2, stronger effect = lower value 0.878 | locus YMR223W, strain ubp8, stronger effect = lower value 0.918 | locus YMR231W, strain pep5, stronger effect = lower value 0.973 | locus YMR263W, strain SAP30, stronger effect = lower value 0.948 and 0.997 | locus YMR307W, strain GAS1, stronger effect = lower value 0.781 and 0.985 | locus YNL067W, strain RPL9B, stronger effect = lower value 0.947 | locus YNL175C, strain NOP13, stronger effect = lower value 0.984 | locus YNL197C, strain WHI3, stronger effect = lower value 1.01 | locus YNL209W, strain ssb2, stronger effect = lower value 0.965 | locus YNL224C, strain SQS1, stronger effect = lower value 1 | locus YNL233W, strain BNI4, stronger effect = lower value 0.959 | locus YNL271C, strain bni1, stronger effect = lower value 0.947 | locus YNL307C, strain MCK1, stronger effect = lower value 0.96 | locus YNL322C, strain KRE1, stronger effect = lower value 1 | locus YNR049C, strain mso1, stronger effect = lower value 0.964 | locus YNR052C, strain pop2, stronger effect = lower value 0.994 | locus YOL006C, strain TOP1, stronger effect = lower value 0.789 | locus YOL012C, strain htz1 0.791 | locus YOL147C, strain pex11, stronger effect = lower value 0.981 | locus YOR061W, strain CKA2, stronger effect = lower value 0.996 | locus YOR069W, strain VPS5, stronger effect = lower value 0.996 | locus YOR070C, strain gyp1, stronger effect = lower value 0.968 | locus YOR080W, strain dia2, stronger effect = lower value 0.924 | locus YOR083W, strain WHI5 (second series), stronger effect = lower value 1.01 | locus YOR136W, strain idh2, stronger effect = lower value 0.967 | locus YOR144C, strain elg1, stronger effect = lower value 0.984 | locus YOR265W, strain rbl2, stronger effect = lower value 0.957 | locus YOR290C, strain snf2, stronger effect = lower value 0.872 | locus YOR316C, strain cot1, stronger effect = lower value 0.989 | locus YPL051W, strain arl3, stronger effect = lower value 0.942 | locus YPL055C, strain LGE1, stronger effect = lower value 0.777 | locus YPL078C, strain atp4, stronger effect = lower value 0.918 | locus YPL106C, strain sse1, stronger effect = lower value 1.05 | locus YPL240C, strain hsp82, stronger effect = lower value 0.976 | locus YPR119W, strain clb2, stronger effect = lower value 0.992 | locus YPR141C, strain kar3, stronger effect = lower value 0.991 | locus YPR163C, strain tif3, stronger effect = lower value 0.984 | locus YPR167C, strain met16, stronger effect = lower value 0.991
